CYP2C9 activ – human CYP2C9 activators, primary screen, biochemical, luminescence | recombinant CYP2C9, luciferin-H conversion; hits give high values; factor 1 = untreated enzyme, 0 = blocked | activation factor at 5 µM | hit rate 1.4% among 96,000 | AID 1024, 2008;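 active = activation factor of 2 or more for CYP2C9 at a 5 µM dose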;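 note: 0 = sulfaphenazole-blocked wells and 1 = vehicle-only wells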
E-sel TNF inh – E-selectin induction blockers in HUVEC – imaging, immunofluorescence, high content, primary screen; HUVEC TNFa-induced E-selectin immunofluorescence; inhibition, % at 2 µM; hit rate 0.71% among 120,000; AID 1246, 2008;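 active = inhibition above the batch mean plus 3 SD, and confirmed as a hit on visual image review, cut at about 43% in these data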;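 note: 0% = TNF-stimulated DMSO wells and 100% = unstimulated control wells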
CYP2C19 act – human CYP2C19 activators, primary screen, biochemical, luminescence | recombinant CYP2C19, luciferin-H EGE luminescence; hits give high values; 0 = fully inhibited enzyme, 1 = untreated enzyme | activation factor at 5 µM | 96,000 tested, under 10 active;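 active = activation factor of at least 2 at 5 µM in the primary screen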;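 note: 0 = wells with 2.5 mM tranylcypromine and 1 = vehicle-only wells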
Target sequence (P33261 whole entry, looked up): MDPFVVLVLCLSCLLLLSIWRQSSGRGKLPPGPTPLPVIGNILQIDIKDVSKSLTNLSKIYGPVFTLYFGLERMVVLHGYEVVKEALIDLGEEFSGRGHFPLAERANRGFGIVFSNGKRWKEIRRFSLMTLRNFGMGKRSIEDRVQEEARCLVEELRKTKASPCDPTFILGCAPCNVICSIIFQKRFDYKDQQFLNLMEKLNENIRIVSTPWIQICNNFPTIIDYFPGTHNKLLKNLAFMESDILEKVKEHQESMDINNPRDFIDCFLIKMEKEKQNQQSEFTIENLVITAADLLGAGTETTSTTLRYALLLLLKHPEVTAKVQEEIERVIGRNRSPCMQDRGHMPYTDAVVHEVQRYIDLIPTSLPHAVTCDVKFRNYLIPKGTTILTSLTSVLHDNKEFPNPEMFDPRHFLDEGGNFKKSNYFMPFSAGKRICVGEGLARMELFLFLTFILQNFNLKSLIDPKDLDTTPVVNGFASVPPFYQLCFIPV
CYP2C9 inhib – blockers of cytochrome P450 2C9 activity – biochemical, luminescence, ADME assay, primary screen. CYP2C9 Supersomes, luciferin-H conversion. hit rate 20% among 96,000. P11712. inhibition, % at 5 µM. AID 777, 2007;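 active = blocking of liver enzyme CYP2C9 beyond about 50% at 5 µM, limit read from the data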
CYP2C19 inh – blockers of cytochrome P450 2C19 activity – biochemical, luminescence, ADME assay, primary screen | CYP2C19 Supersomes, luciferin-H EGE luminescence, 30 min | inhibition, % at 5 µM | hit rate 21% among 96,000 | AID 778, 2007;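 active = CYP2C19 inhibition above a set limit at 5 µM in the primary screen, cut at about 50% in these data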;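 note: plate controls were negative control wells for no effect and 2.5 mM tranylcypromine positive control for full effect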
F-actin modifier – modifiers of F-actin cytoskeleton organization, primary screen, imaging, HUVEC, phalloidin staining, high-content imaging; inhibition, % at 2 µM; AID 836, 2007; HUVEC TNFa F-actin phalloidin imaging; hit rate 0.18% among 91,000;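 active = inhibition above the batch mean plus 3 SD and confirmed as a hit by visual image inspection, cut at about 30% in these data, passing the limit was not always enough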
Active calls of the source: *; / = no result shown. Rows were chosen to be rich in hits. Some 22% of all compounds tested hit in one or more screens of this group.

SMILES | CYP2C9 activ | E-sel TNF inh | CYP2C19 act | CYP2C9 inhib | CYP2C19 inh | F-actin modifier
Cc1nc2ccccn2c1P(=O)(N1CCCCC1)N1CCCCC1 | / | -0.9 | / | / | / | -9.3
Cn1nc(C(=O)N2CCc3ccccc3C2)c2ccccc2c1=O | 0.5 | 29.6 | 0.4 | 53.8* | 58.4* | -5.6
CC1CCc2cc(F)cc3c(O)c(C(=O)NCc4ccco4)c(=O)n1c23 (stereo not given) | 0.6 | -44.3 | 0.8 | 40.3 | 17.1 | -6.3
COc1ccc(S(=O)(=O)Nc2cccc(/C=C/C(=O)O)c2)cc1 | / | 26.4 | / | / | / | /
C#CCNc1ccc([N+](=O)[O-])cc1 | / | -20.6 | / | / | / | /
O=S(=O)(c1ccc(Br)cc1)N1CCCC1c1nc2ccccc2s1 (stereo not given) | / | -27.2 | / | / | / | -25.5
Cc1ccc(N=C(NOCc2ccc(Cl)cc2Cl)c2nonc2N)c(C)c1 | 0.3 | -6.5 | 0.6 | 73.7* | 41.5 | /
Cc1ccc(S(=O)(=O)N2CCC(=O)N(C(COCc3ccc(Cl)cc3)Cc3ccccc3)CC2)cc1 (stereo not given) | / | -21.1 | / | / | / | /
CCCCSc1nnc2nc(C)cc(C)n12 | 1.2 | -6.4 | 1 | -15.2 | 3.7 | 57.1
Cc1cc(C(=O)NN=C2C3CC4CC(C3)CC2C4)c2ccccc2n1 | 0.9 | -3.4 | 1 | 12.2 | 3.8 | -46.7
O=C(Cn1cc2c(n1)CCCC2)N1CCOCC1 | 0.8 | / | 1 | 22.5 | 4.7 | -12.7
COc1cc2c(cc1OC)C(C)=NCC2 | / | -2.2 | / | / | / | /
O=C(NC1CC2CCCC(C1)N2S(=O)(=O)c1ccccc1)c1ccccc1 (stereo not given) | 0.7 | -10.1 | 0.4 | 32.1 | 62.6* | 7.0
Cc1cc(C)n(C(=O)CCCCCC(=O)n2nc(C)cc2C)n1 | / | 3.2 | / | / | / | /
CCOC(=O)C1CCN(C(c2ccc(OC)c(OC)c2)c2sc3nc(C)nn3c2O)CC1 (stereo not given) | 0.9 | -36.0 | 0.9 | 7.1 | 11.1 | /
COc1cc(NC(=O)Cc2ccccc2)cc(OC)c1 | 0.6 | -29.1 | 0.1 | 37.5 | 94.2* | 35.8
CN1C(=O)NC(c2ccc(O)cc2)C2=C1CN(c1cccc3ccccc13)C2=O (stereo not given) | / | -12.3 | / | / | / | /
COc1ccc(S(=O)(=O)N2CCN(CCC(=O)Nc3ccc(F)cc3)CC2)cc1 | / | 17.3 | / | / | / | /
COc1cc(CNCCc2ccccc2)ccc1OCc1ccc(Cl)nc1 | 0.7 | 6.2 | 0.3 | 34.7 | 67.9* | 2.3
CCOC(=O)Nc1nnc(CCc2ccccc2)s1 | 0.4 | -1.6 | 0.6 | 61.7* | 44.0 | 6.7
O=C(c1cccc(Cl)c1Cl)N1CCN(c2ccccn2)CC1 | 0.5 | -19.6 | 0.5 | 46.4 | 45.3 | -14.6
COc1ccccc1CNS(=O)(=O)c1ccc2[nH]cc(C(=O)O)c(=O)c2c1 | 1.1 | -8.0 | 1.1 | -5.6 | -7.4 | 4.0
COCCSc1nnc(NC(=O)COC)s1 | 0.9 | 16.9 | 0.8 | 7.6 | 17.0 | 1.6
CC1CCN(C(=O)C2CCN(S(=O)(=O)c3cccc4nonc34)CC2)CC1 | 0.9 | / | 0.6 | 6.7 | 42.6 | -11.7
CC(=O)Nc1cccc(NC(=O)Nc2ccc(F)cc2F)c1 | / | -11.7 | / | / | / | /
SMILES | CYP2C9 activ | E-sel TNF inh | CYP2C19 act | CYP2C9 inhib | CYP2C19 inh | F-actin modifier
CC(=O)NC(N1CCCCC1)C(F)(F)C(F)(F)C(F)(F)C(F)F (stereo not given) | 0.3 | -43.2 | 0 | 65.0* | 98.8* | /
Cc1ccc(C)c(NC(=O)c2nc(-c3ccccc3)n(-c3ccccc3)n2)c1 | 0.3 | / | 0.2 | 71.2* | 79.0* | -3.4
CC(=O)NC(C)C(=O)OCC(=O)Nc1ccc(Br)cc1 (stereo not given) | 0.8 | 1.3 | 0.5 | 16.5 | 53.8* | -2.8
CN1CCOc2cc(S(=O)(=O)Nc3ccc(F)cc3)ccc21 | 0.4 | / | 0.1 | 59.7* | 87.0* | -9.7
COc1ccc(N(C(C)C(=O)NC2CCCCCC2)S(C)(=O)=O)cc1 (stereo not given) | 0.7 | -3.4 | 0.7 | 27.6 | 31.3 | 17.5
CCOC(=O)CN1C(=O)C(Sc2n[nH]c(-c3ccc(O)cc3)n2)CCc2ccccc21 (stereo not given) | 0.1 | -10.9 | 0.2 | 93.5* | 81.6* | -1.5
CC1CCc2sc3ncn4nc(C(=O)NCc5ccco5)nc4c3c2C1 (stereo not given) | 0.9 | / | 1 | 12.5 | -1.6 | /
CC(=O)n1cc(C(C[N+](=O)[O-])SCCN)c2ccccc21 (stereo not given) | 0.6 | / | 0.7 | 43.8 | 28.8 | -6.5
O=C(c1ccco1)N1CCN(S(=O)(=O)c2cccc3nsnc23)CC1 | 0.7 | -15.4 | 0.3 | 32.5 | 74.9* | /
Cn1c(O)c(C2=c3ccccc3=NC2=O)sc1=Nc1ccc(Cl)cc1 | / | -25.4 | / | / | / | 6.0
Cc1ccc(C(=O)Cn2c(N3CCOCC3)nc3c2c(=O)n(C)c(=O)n3C)cc1 | 0.5 | / | 1.1 | 54.5* | -11.1 | -0.6
Nc1nnc(SCc2ccc(F)cc2Cl)s1 | 0.9 | -4.9 | 0.1 | 11.2 | 90.8* | 8.6
CCCCCCNC(=O)Cc1ccc(Br)cc1 | / | -19.7 | / | / | / | /
CC(NC(=O)Nc1ccc(F)cc1F)c1ccncc1 (stereo not given) | 0.6 | / | 0.2 | 43.1 | 79.6* | 2.9
CC(=O)NC1CCC(C(=O)O)(c2ccccc2)C1 (stereo not given) | 0.9 | -9.1 | 0.9 | 9.1 | 13.8 | 8.6
CCn1nnc(-c2ccccc2NC(=O)c2cnccn2)n1 | / | -30.6 | / | / | / | -5.3
Cn1c(SCC(=O)C(C)(C)C)nnc1-c1ccncc1 | 0.4 | -28.4 | 0.1 | 63.0* | 86.7* | 21.1
COC(=O)CSc1nc(NC(C)C)nc(N(C)C)n1 | / | -16.4 | / | / | / | /
Nc1nc(SCC(=O)N2CCCc3ccccc32)[nH]c(=O)c1-c1ccccc1 | 0.5 | -27.8 | 0.5 | 51.1* | 45.8 | -1.4
O=C(c1ccc2nc(N3CCOCC3)sc2c1)N1CCC(Cc2ccccc2)CC1 | 0.7 | -3.0 | 0.2 | 31.0 | 80.5* | -14.9
CSc1cc(-c2ccc(Cl)cc2)n(Cc2ccccc2)c(=O)c1C#N | 1.1 | 0.6 | 1.1 | -12.2 | -6.6 | /
NCCc1nnc(SCc2ccc(F)cc2)o1 | 0.3 | -52.3 | 0.1 | 74.8* | 90.2* | 5.0
O=C(CCNc1ccccc1)c1cccc([N+](=O)[O-])c1 | 0.7 | 39.4 | 0.3 | 28.6 | 67.1* | -0.3
CCCC(C)C(=O)Nc1nc(C)c(-c2csc(Nc3ccccc3OC)n2)s1 (stereo not given) | 0.3 | -20.5 | 0.8 | 73.5* | 22.9 | -26.4
CCN(CC)c1ccc(NC(=O)CN2CCN(c3ccccc3F)CC2)cc1 | 0.5 | / | 0.4 | 46.1 | 55.2* | 28.2
C=CCn1c(-c2cccn(Cc3ccc(Cl)cc3Cl)c2=O)n[nH]c1=S | 0.9 | 9.4 | 0.2 | 5.8 | 80.2* | 13.4
Cc1csc(SCC(=O)Nc2ccc(Cl)cn2)n1 | 0.4 | -32.8 | 0.1 | 59.2* | 85.6* | /
Cn1c(C(=O)N2CCc3ccccc3C2)cc2c(=O)n3ccccc3nc21 | 0.5 | / | 0.3 | 49.1 | 65.8* | /
Clc1ccc(-c2nc3cnccn3c2NC2CCCC2)cc1 | 0.1 | 6.5 | 0.2 | 89.4* | 76.1* | -5.6

High-throughput results from PubChem BioAssay.
